Where “and” joins values, the source holds several entries; their conditions need not be identical. Equal values may be shown once. Records with an inconclusive call do not appear. Some structures have more than one record in an assay (separate samples or runs), and their calls can disagree. Calls of active or inactive are those of the source. Calls follow the shape of the dose curve; as a rule, active = well fitted curve in the direction sought with a large enough effect; inconclusive = small, poorly fitted or top-dose-only effect, or another doubt; inactive = no such curve, though single readings can be large; an effect the other way counts as inactive or inconclusive.
How the values were obtained:
[1] = P-glycoprotein substrates identified in KB-8-5-11 adenocarcinoma cell line, qHTS therapeutic library screen (AID 1346987); also: nearly all actives have a fitted effect of over 65% in size
In short: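 Luminescence from CellTiter-Glo, read 5 min after addition, quantified survival of KB-8-5-11 (P-gp-overexpressing) cells exposed to compounds for 72 h. AC50 was derived from concentration-response curves.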

[2] = NS1 protein of Zika virus - qHTS assay to identify small molecule inhibitors in human HEK 293 cells (AID 1347053); also: nearly all actives have a fitted effect of over 55% in size
In short: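 Read-out is a two-antibody TR-FRET for ZIKV NS1, normalized between uninfected cells and infected cells. Compound added 1 h before MR766 infection at MOI 0.5; human HEK 293 cells incubated 24 h, 37 C.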

[3] = qHTS of pediatric cancer cell lines to identify multiple opportunities for drug repurposing: Primary screen for TC32 cells (AID 1347089); also: nearly all actives have a fitted effect of over 60% in size
In short: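 Luminescent ATP read-out (CellTiter-Glo) of metabolically active TC32 cells after 48 h exposure. Concentration-response curves came from 11-point (MIPE, 0.78 nM–46 µM) or 8-point (NPC, 0.59 nM–46 µM) primary titrations; follow-up used 11 points.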

[4] = qHTS of pediatric cancer cell lines to identify multiple opportunities for drug repurposing: Primary screen for SJ-GBM2 cells (AID 1347091)
In short: (§1)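 Viability measured as metabolically active cells via CellTiter-Glo luminescence following 48 hours of compound exposure, 11-point dilutions in confirmatory testing. 500-1,000 cells/well plated 5 hours before dosing; controls were DMSO and 2.3 µM bortezomib.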

[5] = qHTS of pediatric cancer cell lines to identify multiple opportunities for drug repurposing: Primary screen for A673 cells (AID 1347092); also: nearly all actives have a fitted effect of over 45% in size
In short: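 Cell viability of A673 measured by CellTiter-Glo ATP luminescence after 48 hours compound exposure. Dilution series spanned 0.78 nM to 46 µM (MIPE, 11-point) or 0.59 nM to 46 µM (NPC, 8-point); bortezomib 2.3 uM positive control.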

[6] = qHTS of pediatric cancer cell lines to identify multiple opportunities for drug repurposing: Primary screen for SK-N-MC cells (AID 1347093)
In short: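 Metabolically active cells were quantified by ATP-dependent luminescence (CellTiter-Glo, 15 min at room temperature) following 48 h treatment. Cells had been plated at 500-1,000 per well and settled for 5 h beforehand.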

[7] = qHTS of pediatric cancer cell lines to identify multiple opportunities for drug repurposing: Primary screen for BT-37 cells (AID 1347094)
In short: (§2)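 CRCs from 8- or 11-point titrations (lowest final 0.59 nM NPC, 0.78 nM MIPE). Cell viability: CellTiter-Glo after 48 h incubation, 15 min room-temperature development, luminescence imaging.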

[8] = qHTS of pediatric cancer cell lines to identify multiple opportunities for drug repurposing: Primary screen for DAOY cells (AID 1347090); also: nearly all actives have a fitted effect of over 55% in size
In short: as §1

[9] = qHTS of pediatric cancer cell lines to identify multiple opportunities for drug repurposing: Primary screen for NB-EBc1 cells (AID 1347095)
In short: as §2

Measured: Potency
Potency is read from the fitted curve at half-maximal effect.

O=C(Nc1ncc(-c2cc(C(F)F)nn2-c2c(Cl)cccc2Cl)s1)C1CC1
active: [1] 662 nM and 731 nM | [2] 1050 nM | [3] 1310 nM | [4] 332 nM | [5] 296 nM | [6] 296 nM | [7] 863 nM

CNC(=O)c1c(F)cccc1Nc1nc(Nc2cc3c(cc2OC)CCN3C(=O)CN(C)C)nc2[nH]ccc12
inactive: [2]
active: [1] 16.6 µM and 18.4 µM | [3] 5870 nM | [8] 118 nM | [5] 93.5 nM | [6] 14.8 nM

Nc1nc(Nc2ccc(S(N)(=O)=O)cc2)nn1C(=O)c1c(F)cccc1F
active: [1] 10.5 µM and 7.31 µM | [2] 18700 nM | [3] 14700 nM | [8] 11800 nM | [4] 3720 nM | [5] 2960 nM | [6] 3320 nM | [7] 15300 nM | [9] 5260 nM

CC1(C)CC(=O)c2c(C(F)(F)F)nn(-c3ccc(C(N)=O)c(NC4CCC(OC(=O)CN)CC4)c3)c2C1 (stereo not drawn)
active: [1] 662 nM and 820 nM | [3] 739 nM | [4] 332 nM | [5] 235 nM | [6] 166 nM | [9] 296 nM
inactive: [2]

O=C(O)CO.[NH2-].[NH2-].[Pt+2]
inactive: [1] | [2] | [3] | [8] | [4] | [5] | [7]

CC=CC1=C(C(=O)O)N2C(=O)[C@H](NC(=O)[C@H](N)c3ccc(O)cc3)[C@@H]2SC1
inactive: [1] | [2] | [3] | [8] | [4] | [9]
active: [5] 935 nM | [6] 23500 nM

CN(C)Cc1c(C(=O)NCCOc2ccc(C(=O)NO)cc2)oc2ccccc12
inactive: [2]
active: [1] 7.43 µM and 4.61 µM | [3] 5870 nM | [8] 3720 nM | [4] 1050 nM | [5] 935 nM | [7] 1930 nM | [9] 662 nM

NC(=O)c1cccc2cn(-c3ccc([C@@H]4CCCNC4)cc3)nc12
inactive: [1] | [8]
active: [2] 11800 nM | [3] 20800 nM | [5] 1870 nM | [6] 8330 nM | [9] 6620 nM

CCN1CCN(Cc2ccc(-c3cc4c(N[C@H](C)c5ccccc5)ncnc4[nH]3)cc2)CC1
active: [3] 117 nM | [8] 1 nM | [4] 332 nM | [5] 1 nM | [6] 1 nM | [7] 153 nM
inactive: [1]

NC(=O)c1c(OCc2c(F)cc(Br)cc2F)nsc1NC(=O)NCCCCN1CCCC1
inactive: [2]
active: [1] 18.4 µM | [8] 23500 nM | [4] 20900 nM | [5] 18700 nM | [6] 16600 nM | [7] 24300 nM | [9] 2640 nM

CC(C)c1cc(C(=O)N2Cc3ccc(CN4CCN(C)CC4)cc3C2)c(O)cc1O
active: [1] 0.092 µM | [3] 1040 nM | [8] 935 nM | [4] 372 nM | [5] 296 nM | [6] 332 nM

CCCNC(=O)Nc1ccc(Oc2ncnc3cc(OC)c(OC)cc23)cc1Cl
inactive: [1] | [2] | [8] | [5] | [7]

CC(C)c1noc(N2CCC(COc3ccc(-c4ccc(S(C)(=O)=O)cc4)nc3)CC2)n1
inactive: [1] | [2] | [3] | [4] | [6] | [9]

COc1cccc(Nc2c(C(N)=O)cnc3c(C)cc(S(=O)(=O)c4cccc(C(=O)N(C)C)c4)cc23)c1
active: [6] 6450 nM
inactive: [1] | [2] | [8] | [4] | [5] | [7]

Cn1cc(-c2ccncc2)c(-c2ccc(OCc3ccc4ccccc4n3)cc2)n1
inactive: [2]
active: [1] 20.6 µM | [8] 4690 nM | [5] 3720 nM | [6] 9350 nM

CC(C)c1nn(-c2c(Cl)cccc2Cl)c2nc(Cc3ccc(OCCO)cc3)[nH]c(=O)c12
active: [1] 118 nM and 103 nM | [2] 166 nM | [8] 74.3 nM | [4] 41.8 nM | [5] 37.2 nM | [7] 96.8 nM | [9] 93.5 nM

CC(C)(C)c1cnc(CSc2cnc(NC(=O)C3CCNCC3)s2)o1
inactive: [1]
active: [2] 1320 nM | [8] 935 nM | [4] 187 nM | [5] 46.9 nM | [6] 332 nM | [7] 385 nM | [9] 935 nM

COc1cc(-c2nn(C3CCC(N4CCN(C(C)=O)CC4)CC3)c3ncnc(N)c23)ccc1NC(=O)c1cc2ccccc2n1C (stereo not drawn)
inactive and 20.6 µM (active): [1]
inactive: [2]
active: [4] 1870 nM | [5] 235 nM | [6] 743 nM

— PubChem BioAssay (NCATS)
